Results: PubChem BioAssay
“And” between values parts separate entries of the source, which are not always exact repeats. Equal values may be shown once. The source made the active and inactive calls. Rule as the data show it, unless noted: active = inhibition above about 80%; inactive = the rest.

Assays:
[1] = drug combination growth inhibition, ovarian cancer – cell-based, oncology-focused library, rucaparib conditional, profiling panel (AID 1508598;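 active = normalized viability below 100% at a tested concentration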); settings: patient-derived ovarian cancer cells, CellTiter-Glo viability, 144 h, at 5 µM, stronger effect = lower value
[2] = growth inhibition, single agent or in combination, cell-based, chromothripsis tumors, cisplatin or BGB combos (AID 1671449); settings: LFS_MB_P medulloblastoma cells;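 also: cells exposed for 96 hours; 0% = vehicle DMSO and 100% = killing by high DMSO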
[3] = growth inhibition, single agent and combos, cell-based, chromothripsis tumors, cisplatin or BGB combos (AID 1671450); settings: HDN33 neuroblastoma cells, stronger effect = higher value;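 also: cells exposed to compound for four days; 0% = vehicle DMSO and 100% = cell killing by high DMSO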
[4] = growth inhibition, single agents and combos, ICB984, cell-based, cisplatin or BGB combos, synergistic combos for chromothripsis tumors (AID 1671451; call rule not given here;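 also: cells exposed for 96 hours before readout; 0% = vehicle DMSO and 100% = killing by high DMSO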); settings: ICB984 medulloblastoma cells, drug combinations, stronger effect = higher value
[5] = growth inhibition, single agents and combos, HTB85, cell-based, BGB or cisplatin IC20 combos, synergistic combos for chromothripsis tumors (AID 1671453); settings: HTB85 osteosarcoma cells, drug combinations, stronger effect = higher value;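 also: cells exposed for 96 hours before readout; 0% = vehicle DMSO and 100% = high DMSO killing control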
[6] = growth inhibition, MDA-MB-436, cell-based, BGB or cisplatin combos, synergistic combos for chromothripsis tumors (AID 1671458; call rule not given here;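 also: cells exposed for 96 hours; 0% = vehicle DMSO and 100% = killing by high DMSO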); settings: MDA-MB-436 breast carcinoma growth inhibition, drug combinations, stronger effect = higher value
[7] = BT084 cell growth, single and combined drugs, ICGC_MB145, cisplatin and BGB IC40 combos (AID 1671461); settings: BT084 medulloblastoma cells, drug combinations, stronger effect = higher value;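 also: cells exposed to drugs for 96 hours; 0% = vehicle DMSO and 100% = high DMSO full killing control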
[8] = RCMB18 cell growth, single agent and combined, cisplatin and BGB IC40 combos (AID 1671462); settings: RCMB18 medulloblastoma cells, stronger effect = higher value;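 also: cells exposed to compound for four days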

Compound: O=C(c1cc(Cc2n[nH]c(=O)c3ccccc23)ccc1F)N1CCN(C(=O)C2CC2)CC1
- viability ([1]; OCI-C5x cells, with rucaparib 10 µM, 100% = cells with rucaparib alone): 105% (inactive)
- viability ([1]; OCI-C5x cells, without rucaparib): 115% (inactive)
- viability ([1]; OCI-P5x cells, with rucaparib 20 µM, 100% = cells with rucaparib alone): 86.1% (active)
- viability ([1]; OCI-P5x cells, without rucaparib): 66.2% (active)
- inhibition ([2]; at 0.5 µM, stronger effect = higher value): -24.7% (inactive) and -29.1% (inactive)
- inhibition ([2]; measured here: combination with BGB IC20, at 0.005 µM): -26.5% and -12.3%
- inhibition ([2]; measured here: combination with BGB IC40, at 0.005 µM): -9.06% and -12.6%
- inhibition ([2]; measured here: combination with BGB IC40, at 0.05 µM): -0.874% and -8.68%
- inhibition ([2]; measured here: combination with cisplatin, at 0.5 µM, stronger effect = higher value): -41.7% and -35.8%
- inhibition ([2]; measured here: combination with cisplatin, at 5 µM, stronger effect = higher value): -43.9% and -38.7%
- inhibition ([3]; BGB combo, at 5 µM): 14.5% and 9.24%
- inhibition ([3]; at 0.5 µM): 9.6% (inactive) and 3.35% (inactive)
- inhibition ([3]; cisplatin combo, at 5 µM): 34.3% and 41.4%
- inhibition ([3]; measured here: with BGB IC20 combination, at 0.5 µM): 5.51% and -1.25%
- inhibition ([3]; measured here: with cisplatin IC20 combination, at 0.5 µM): 12.4% and 7.9%
- inhibition ([3]; single agent, at 5 µM): 33% and 44.4%
- inhibition ([4]; BGB IC20 combo, at 0.005 µM): -15.2% and -6.05%
- inhibition ([4]; BGB IC40 combo, at 0.005 µM): -0.22% and -27.2%
- inhibition ([4]; BGB IC40 combo, at 0.05 µM): -4.94% and -12.9%
- inhibition ([4]; at 0.5 µM): -19.9% (inactive) and -38.5% (inactive)
- inhibition ([4]; cisplatin combo, at 0.05 µM): -4.94% and -17.3%
- inhibition ([4]; cisplatin combo, at 0.5 µM): -29% and -53.3%
- inhibition ([4]; cisplatin combo, at 5 µM): -23.6% and -39.9%
- inhibition ([4]; measured here: 5 uM single agent, at 5 µM): -15.8% and -10.7%
- inhibition ([5]; at 0.5 µM): -1.59% (inactive) and -5.82% (inactive)
- inhibition ([5]; measured here: with BGB IC20, at 0.5 µM): -20% and -25.5%
- inhibition ([5]; measured here: with BGB IC20, at 5 µM): -17% and 2.87%
- inhibition ([5]; measured here: with cisplatin IC20, at 0.5 µM): 8.83% and 6.96%
- inhibition ([5]; measured here: with cisplatin IC20, at 5 µM): 18.3% and 28.5%
- inhibition ([5]; single agent, at 5 µM): 9.91% and 21.3%
- inhibition ([6]; at 0.5 µM): 6.46% (inactive) and -12% (inactive)
- inhibition ([6]; measured here: BGB combination, at 0.5 µM): 1.64% and -35.6%
- inhibition ([6]; measured here: BGB combination, at 5 µM): -1.2% and -15.8%
- inhibition ([6]; measured here: cisplatin combination, at 0.5 µM): -0.142% and -2.85%
- inhibition ([6]; measured here: cisplatin combination, at 5 µM): 30.4% and 14.1%
- inhibition ([7]; at 0.5 µM): -15.3% (inactive) and -32.2% (inactive)
- inhibition ([7]; cisplatin combination, at 0.5 µM): -11.1% and -29.9%
- inhibition ([7]; cisplatin combination, at 5 µM): -16.5% and -11.4%
- inhibition ([7]; measured here: BGB IC40 combination 0.05 uM, at 0.05 µM): -6.85% and 14.5%
- inhibition ([7]; single agent, at 5 µM): -19.8% and -50%
- inhibition ([8]; at 0.5 µM): -14.1% (inactive) and 10.3% (inactive)
- inhibition ([8]; cisplatin combo, at 5 µM): 0.788% and 11.5%
- inhibition ([8]; measured here: BGB IC40 combination, at 0.05 µM): -1.19% and -22.9%
- inhibition ([8]; measured here: combination with cisplatin, at 0.5 µM): -43.2% and 20.2%
- inhibition ([8]; single agent, at 5 µM): -22.3% and -45%
